Publication PMC7862700, “An all-to-all approach to the identification of sequence-specific readers for epigenetic DNA modifications on cytosine”

Assays:
Assay in all cases: DAPPL (digital affinity profiling via proximity ligation, sequencing); 10 mM Tris-HCl pH 7.5, 50 mM NaCl, 1 mM DTT, 4% glycerol, room temperature, 30 min; GST-TFs on glutathione beads, 16-mer random dsDNA library, 0.1% formaldehyde crosslink after washing; high values mean tight binding
FLI1 = target: T1, FLI1 (Homo sapiens, UniProt Q01543 1-452); conditions: protein: recombinant; tags: N-terminal GST; dsDNA, one strand shown
T1 sequence: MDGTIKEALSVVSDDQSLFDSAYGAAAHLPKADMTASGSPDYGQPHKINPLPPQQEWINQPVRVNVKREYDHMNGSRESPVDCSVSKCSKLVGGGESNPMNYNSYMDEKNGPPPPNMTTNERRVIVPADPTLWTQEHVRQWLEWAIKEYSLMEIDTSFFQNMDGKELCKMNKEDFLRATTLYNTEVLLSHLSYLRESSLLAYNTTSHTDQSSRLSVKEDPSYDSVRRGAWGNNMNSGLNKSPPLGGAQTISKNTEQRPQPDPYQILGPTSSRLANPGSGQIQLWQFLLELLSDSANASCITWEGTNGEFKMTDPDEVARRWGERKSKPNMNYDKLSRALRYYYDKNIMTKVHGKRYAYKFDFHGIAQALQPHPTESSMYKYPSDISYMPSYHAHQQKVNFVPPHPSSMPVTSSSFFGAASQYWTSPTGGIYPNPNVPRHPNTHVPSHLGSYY
Method in brief: (§1)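 Human transcription factors fused to GST were expressed in yeast, captured on glutathione beads, given DNA barcodes and pooled with a GST-only negative control. Pools were incubated with 200 nmole of a 16-mer random double-stranded DNA library in Tris/NaCl/DTT/glycerol buffer at room temperature for 30 min. They were then washed, crosslinked with 0.1% formaldehyde, proximity-ligated (BsaI/T4 ligase, 1 h, 37 °C), PCR-amplified and sequenced on an Illumina NextSeq500. Binding signal is each 6-mer's read frequency for a factor divided by its frequency for the GST control.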

ELK1 = target: T2, ELK1 (Homo sapiens, UniProt P19419 1-428); conditions: protein: recombinant; tags: N-terminal GST; dsDNA, one strand shown
T2 sequence: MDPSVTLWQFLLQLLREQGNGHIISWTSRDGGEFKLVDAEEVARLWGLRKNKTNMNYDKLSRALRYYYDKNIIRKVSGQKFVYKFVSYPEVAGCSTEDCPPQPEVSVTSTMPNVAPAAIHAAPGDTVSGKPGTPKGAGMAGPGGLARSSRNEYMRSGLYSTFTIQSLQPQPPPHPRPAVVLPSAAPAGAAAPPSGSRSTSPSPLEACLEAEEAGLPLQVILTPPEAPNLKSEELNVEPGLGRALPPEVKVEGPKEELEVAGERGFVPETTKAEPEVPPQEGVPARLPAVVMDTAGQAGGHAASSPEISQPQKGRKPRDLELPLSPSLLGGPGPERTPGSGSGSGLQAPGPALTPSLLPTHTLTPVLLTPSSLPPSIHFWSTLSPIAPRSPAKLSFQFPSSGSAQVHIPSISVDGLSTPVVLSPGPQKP
Method in brief: as §1

GABPA = target: T3, GABPA (Homo sapiens, UniProt Q06546 1-454); conditions: protein: recombinant; tags: N-terminal GST; dsDNA, one strand shown
T3 sequence: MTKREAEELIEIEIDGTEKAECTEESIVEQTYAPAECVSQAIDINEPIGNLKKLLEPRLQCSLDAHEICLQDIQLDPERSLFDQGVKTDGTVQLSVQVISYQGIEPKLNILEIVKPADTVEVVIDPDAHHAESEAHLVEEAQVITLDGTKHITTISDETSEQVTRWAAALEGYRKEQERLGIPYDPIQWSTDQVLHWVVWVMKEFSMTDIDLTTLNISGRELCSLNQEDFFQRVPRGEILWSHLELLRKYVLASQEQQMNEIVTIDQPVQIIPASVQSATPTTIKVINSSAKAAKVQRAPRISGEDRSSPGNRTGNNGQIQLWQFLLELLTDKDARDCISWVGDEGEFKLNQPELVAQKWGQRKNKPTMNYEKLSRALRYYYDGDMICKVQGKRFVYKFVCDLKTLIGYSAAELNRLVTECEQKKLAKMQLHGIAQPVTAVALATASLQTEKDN
Method in brief: as §1

ERG = target: T4, ERG (Homo sapiens, UniProt P11308 1-479); conditions: protein: recombinant; tags: N-terminal GST; dsDNA, one strand shown
T4 sequence: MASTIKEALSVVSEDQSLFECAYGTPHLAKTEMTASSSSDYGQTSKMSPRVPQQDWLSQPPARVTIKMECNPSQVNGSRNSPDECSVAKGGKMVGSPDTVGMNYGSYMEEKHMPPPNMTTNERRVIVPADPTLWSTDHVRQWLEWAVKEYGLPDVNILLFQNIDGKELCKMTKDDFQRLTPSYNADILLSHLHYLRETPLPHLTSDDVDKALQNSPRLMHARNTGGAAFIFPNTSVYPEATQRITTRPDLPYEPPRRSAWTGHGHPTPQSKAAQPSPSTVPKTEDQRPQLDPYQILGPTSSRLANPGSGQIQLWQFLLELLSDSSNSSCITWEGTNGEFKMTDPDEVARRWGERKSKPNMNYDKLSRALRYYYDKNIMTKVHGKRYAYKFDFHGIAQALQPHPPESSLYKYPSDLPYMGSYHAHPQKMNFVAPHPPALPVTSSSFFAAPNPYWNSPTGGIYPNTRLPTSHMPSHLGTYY
Method in brief: as §1

ELF1 = ELF1 (Homo sapiens, UniProt P32519 1-619); conditions: protein: recombinant; tags: N-terminal GST; dsDNA, one strand shown
Method in brief: as §1

EHF = target: T5, EHF (Homo sapiens, UniProt Q9NZC4 1-300); conditions: protein: recombinant; tags: N-terminal GST; dsDNA, one strand shown
T5 sequence: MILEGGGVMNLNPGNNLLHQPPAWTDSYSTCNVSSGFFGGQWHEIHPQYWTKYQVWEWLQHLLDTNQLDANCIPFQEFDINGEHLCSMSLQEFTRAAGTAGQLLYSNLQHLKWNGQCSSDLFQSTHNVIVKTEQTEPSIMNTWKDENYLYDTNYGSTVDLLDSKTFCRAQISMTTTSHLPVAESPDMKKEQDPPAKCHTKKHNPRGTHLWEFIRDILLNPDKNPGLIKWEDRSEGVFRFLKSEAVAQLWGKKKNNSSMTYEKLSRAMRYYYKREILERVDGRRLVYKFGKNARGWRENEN
Method in brief: as §1

SPI1 = SPI1 (Homo sapiens, UniProt P17947 1-270); conditions: protein: recombinant; tags: N-terminal GST; dsDNA, one strand shown
Method in brief: as §1

SPIB = SPIB (Homo sapiens, UniProt Q01892 1-262); conditions: protein: recombinant; tags: N-terminal GST; dsDNA, one strand shown
Method in brief: as §1

ELK3 = target: T6, ELK3 (Homo sapiens, UniProt P41970 1-407); conditions: protein: recombinant; tags: N-terminal GST; dsDNA, one strand shown
T6 sequence: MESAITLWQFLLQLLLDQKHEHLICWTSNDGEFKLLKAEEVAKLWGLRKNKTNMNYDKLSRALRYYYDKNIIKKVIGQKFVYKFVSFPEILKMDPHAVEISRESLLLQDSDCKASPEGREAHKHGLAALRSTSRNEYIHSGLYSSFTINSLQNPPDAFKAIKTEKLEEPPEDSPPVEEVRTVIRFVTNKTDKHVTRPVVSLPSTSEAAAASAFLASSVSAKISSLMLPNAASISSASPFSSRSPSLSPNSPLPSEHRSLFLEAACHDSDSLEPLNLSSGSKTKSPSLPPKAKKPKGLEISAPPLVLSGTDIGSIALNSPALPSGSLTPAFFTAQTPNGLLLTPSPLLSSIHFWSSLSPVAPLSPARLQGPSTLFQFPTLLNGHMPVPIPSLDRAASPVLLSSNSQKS
Method in brief: as §1

FEV = target: T7, FEV (Homo sapiens, UniProt Q99581 1-238); conditions: protein: recombinant; tags: N-terminal GST; dsDNA, one strand shown
T7 sequence: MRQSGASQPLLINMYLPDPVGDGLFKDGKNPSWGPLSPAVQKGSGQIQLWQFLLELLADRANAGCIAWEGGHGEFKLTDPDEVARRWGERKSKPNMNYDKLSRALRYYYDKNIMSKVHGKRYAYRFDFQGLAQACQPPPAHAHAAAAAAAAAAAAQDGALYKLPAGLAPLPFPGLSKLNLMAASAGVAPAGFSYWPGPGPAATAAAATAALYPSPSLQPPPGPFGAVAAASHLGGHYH
Method in brief: as §1

ETV5 = ETV5 (Homo sapiens, UniProt P41161 1-510); conditions: protein: recombinant; tags: N-terminal GST; dsDNA, one strand shown
Method in brief: as §1

HSF1 = HSF1 (Homo sapiens, UniProt Q00613 1-529); conditions: protein: recombinant; tags: N-terminal GST; chain copies: 3; dsDNA, one strand shown
Method in brief: as §1

SPIC = target: T8, SPIC (Homo sapiens, UniProt Q8N5J4 1-248); conditions: protein: recombinant; tags: N-terminal GST; dsDNA, one strand shown
T8 sequence: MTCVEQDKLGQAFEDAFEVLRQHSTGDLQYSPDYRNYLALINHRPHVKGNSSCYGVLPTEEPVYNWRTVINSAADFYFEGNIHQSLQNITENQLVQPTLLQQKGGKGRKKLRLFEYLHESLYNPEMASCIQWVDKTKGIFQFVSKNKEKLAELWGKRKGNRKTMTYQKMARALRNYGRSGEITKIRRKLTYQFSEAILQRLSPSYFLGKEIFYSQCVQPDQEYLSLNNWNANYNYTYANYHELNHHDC
Method in brief: as §1

ELF4 = ELF4 (Homo sapiens, UniProt Q99607 1-663); conditions: protein: recombinant; tags: N-terminal GST; dsDNA, one strand shown
Method in brief: as §1

ELK4 = target: T9, ELK4 (Homo sapiens, UniProt P28324-2 1-405); conditions: protein: recombinant; tags: N-terminal GST; dsDNA, one strand shown
T9 sequence: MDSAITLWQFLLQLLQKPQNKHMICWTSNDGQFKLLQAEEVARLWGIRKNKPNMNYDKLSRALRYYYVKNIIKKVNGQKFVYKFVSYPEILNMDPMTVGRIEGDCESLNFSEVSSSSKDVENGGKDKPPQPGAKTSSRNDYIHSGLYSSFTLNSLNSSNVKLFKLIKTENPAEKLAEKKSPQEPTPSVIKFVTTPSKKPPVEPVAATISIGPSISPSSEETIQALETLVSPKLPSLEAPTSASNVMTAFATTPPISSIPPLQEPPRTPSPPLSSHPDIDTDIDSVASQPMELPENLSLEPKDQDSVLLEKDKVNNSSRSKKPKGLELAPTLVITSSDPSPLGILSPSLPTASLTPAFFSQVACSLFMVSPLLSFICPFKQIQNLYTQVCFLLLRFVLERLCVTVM
Method in brief: as §1

ETV2 = target: T10, ETV2 (Homo sapiens, UniProt O00321 1-342); conditions: protein: recombinant; tags: N-terminal GST; dsDNA, one strand shown
T10 sequence: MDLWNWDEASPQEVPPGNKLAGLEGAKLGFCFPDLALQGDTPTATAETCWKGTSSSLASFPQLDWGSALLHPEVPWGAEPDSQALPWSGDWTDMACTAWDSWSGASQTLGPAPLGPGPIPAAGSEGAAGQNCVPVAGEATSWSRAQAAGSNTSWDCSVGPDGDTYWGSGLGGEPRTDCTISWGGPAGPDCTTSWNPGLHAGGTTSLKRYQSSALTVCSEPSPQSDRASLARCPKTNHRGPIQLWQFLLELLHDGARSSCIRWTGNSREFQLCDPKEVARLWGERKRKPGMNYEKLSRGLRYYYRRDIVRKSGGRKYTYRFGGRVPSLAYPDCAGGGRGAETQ
Method in brief: as §1

ELF3 = target: T11, ELF3 (Homo sapiens, UniProt P78545 1-371); conditions: protein: recombinant; tags: N-terminal GST; dsDNA, one strand shown
T11 sequence: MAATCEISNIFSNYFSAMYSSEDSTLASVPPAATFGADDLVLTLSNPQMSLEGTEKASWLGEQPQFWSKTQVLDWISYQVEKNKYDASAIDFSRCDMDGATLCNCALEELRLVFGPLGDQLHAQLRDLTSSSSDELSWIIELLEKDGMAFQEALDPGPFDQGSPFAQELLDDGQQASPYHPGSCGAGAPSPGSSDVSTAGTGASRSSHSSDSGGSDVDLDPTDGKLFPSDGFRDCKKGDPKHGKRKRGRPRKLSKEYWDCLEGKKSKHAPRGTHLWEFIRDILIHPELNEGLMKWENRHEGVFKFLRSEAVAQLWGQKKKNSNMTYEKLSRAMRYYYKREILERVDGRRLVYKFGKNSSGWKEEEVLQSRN
Method in brief: as §1

CRX = CRX (Homo sapiens, UniProt O43186 1-299); conditions: protein: recombinant; tags: N-terminal GST; dsDNA, one strand shown
Method in brief: as §1

ETV1 = ETV1 (Homo sapiens, UniProt P50549 1-477); conditions: protein: recombinant; tags: N-terminal GST; dsDNA, one strand shown
Method in brief: as §1

Chain of HSF1 (Q00613 whole entry): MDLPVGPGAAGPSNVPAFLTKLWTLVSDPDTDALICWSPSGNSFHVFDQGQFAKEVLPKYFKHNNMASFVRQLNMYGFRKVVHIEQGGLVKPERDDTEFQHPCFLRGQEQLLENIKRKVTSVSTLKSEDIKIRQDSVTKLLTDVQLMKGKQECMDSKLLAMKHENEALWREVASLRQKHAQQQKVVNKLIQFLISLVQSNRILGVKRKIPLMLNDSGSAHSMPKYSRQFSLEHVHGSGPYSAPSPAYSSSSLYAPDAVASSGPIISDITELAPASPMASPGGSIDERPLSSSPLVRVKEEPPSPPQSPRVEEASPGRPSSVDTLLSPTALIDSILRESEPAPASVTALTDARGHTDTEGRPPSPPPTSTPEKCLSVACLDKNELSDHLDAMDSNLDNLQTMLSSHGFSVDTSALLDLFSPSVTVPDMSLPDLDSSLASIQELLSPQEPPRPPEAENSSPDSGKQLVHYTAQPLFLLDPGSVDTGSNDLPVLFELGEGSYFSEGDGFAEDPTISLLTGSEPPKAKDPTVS
Chain of ETV1 (P50549 whole entry): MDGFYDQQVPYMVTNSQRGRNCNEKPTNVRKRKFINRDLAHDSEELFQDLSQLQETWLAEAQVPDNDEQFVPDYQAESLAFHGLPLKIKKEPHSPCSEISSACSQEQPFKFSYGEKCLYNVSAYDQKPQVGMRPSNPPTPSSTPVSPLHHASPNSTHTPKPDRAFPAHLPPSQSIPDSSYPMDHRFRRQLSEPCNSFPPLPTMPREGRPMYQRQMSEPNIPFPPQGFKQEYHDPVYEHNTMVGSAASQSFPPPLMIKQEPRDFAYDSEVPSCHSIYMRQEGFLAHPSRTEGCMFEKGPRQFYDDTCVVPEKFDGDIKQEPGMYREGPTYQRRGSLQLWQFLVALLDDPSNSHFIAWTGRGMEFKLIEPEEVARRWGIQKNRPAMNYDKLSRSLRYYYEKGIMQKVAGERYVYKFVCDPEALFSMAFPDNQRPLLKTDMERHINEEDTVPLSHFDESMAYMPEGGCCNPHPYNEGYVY
Chain of ELF4 (Q99607 whole entry): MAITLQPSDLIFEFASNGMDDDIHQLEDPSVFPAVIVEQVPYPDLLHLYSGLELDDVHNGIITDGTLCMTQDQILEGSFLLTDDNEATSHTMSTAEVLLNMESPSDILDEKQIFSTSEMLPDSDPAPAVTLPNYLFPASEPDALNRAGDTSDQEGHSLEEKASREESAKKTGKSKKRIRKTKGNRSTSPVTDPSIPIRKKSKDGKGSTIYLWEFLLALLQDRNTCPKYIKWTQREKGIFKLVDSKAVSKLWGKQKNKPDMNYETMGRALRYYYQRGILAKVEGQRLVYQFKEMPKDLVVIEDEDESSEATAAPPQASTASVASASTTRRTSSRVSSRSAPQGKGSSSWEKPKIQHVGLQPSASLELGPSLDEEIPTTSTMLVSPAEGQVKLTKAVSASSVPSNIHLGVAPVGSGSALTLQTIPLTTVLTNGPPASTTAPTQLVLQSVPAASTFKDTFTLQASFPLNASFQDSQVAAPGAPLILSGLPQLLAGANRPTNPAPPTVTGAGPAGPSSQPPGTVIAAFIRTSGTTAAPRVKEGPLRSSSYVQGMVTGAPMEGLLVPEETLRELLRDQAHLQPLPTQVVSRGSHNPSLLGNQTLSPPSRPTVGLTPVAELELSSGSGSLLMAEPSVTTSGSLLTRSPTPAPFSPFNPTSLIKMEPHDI
Chain of ELF1 (P32519 whole entry): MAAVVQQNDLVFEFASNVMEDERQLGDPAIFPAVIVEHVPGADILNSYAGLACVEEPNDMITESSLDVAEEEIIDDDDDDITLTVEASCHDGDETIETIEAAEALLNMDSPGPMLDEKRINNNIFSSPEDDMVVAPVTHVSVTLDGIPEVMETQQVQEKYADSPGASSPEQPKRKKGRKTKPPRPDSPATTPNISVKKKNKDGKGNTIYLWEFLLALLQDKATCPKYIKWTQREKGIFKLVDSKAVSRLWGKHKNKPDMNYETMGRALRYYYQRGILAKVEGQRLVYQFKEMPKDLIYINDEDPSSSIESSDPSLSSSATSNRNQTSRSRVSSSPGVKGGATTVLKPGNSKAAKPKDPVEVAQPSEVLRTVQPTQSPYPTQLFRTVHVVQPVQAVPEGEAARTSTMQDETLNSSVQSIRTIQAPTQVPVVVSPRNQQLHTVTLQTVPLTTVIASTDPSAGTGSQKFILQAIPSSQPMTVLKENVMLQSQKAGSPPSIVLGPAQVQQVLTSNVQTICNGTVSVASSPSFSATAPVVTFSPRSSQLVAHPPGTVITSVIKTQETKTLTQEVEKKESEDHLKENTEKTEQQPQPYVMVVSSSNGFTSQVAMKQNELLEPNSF
Chain of CRX (O43186 whole entry): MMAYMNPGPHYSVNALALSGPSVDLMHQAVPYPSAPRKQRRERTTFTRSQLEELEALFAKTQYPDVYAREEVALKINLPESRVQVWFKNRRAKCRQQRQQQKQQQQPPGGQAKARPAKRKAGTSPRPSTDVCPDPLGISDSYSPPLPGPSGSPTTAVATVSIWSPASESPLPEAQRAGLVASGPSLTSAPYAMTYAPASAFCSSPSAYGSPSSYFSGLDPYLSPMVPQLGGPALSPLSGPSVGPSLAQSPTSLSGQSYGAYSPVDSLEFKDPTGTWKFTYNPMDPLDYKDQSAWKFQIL
Chain of SPIB (Q01892 whole entry): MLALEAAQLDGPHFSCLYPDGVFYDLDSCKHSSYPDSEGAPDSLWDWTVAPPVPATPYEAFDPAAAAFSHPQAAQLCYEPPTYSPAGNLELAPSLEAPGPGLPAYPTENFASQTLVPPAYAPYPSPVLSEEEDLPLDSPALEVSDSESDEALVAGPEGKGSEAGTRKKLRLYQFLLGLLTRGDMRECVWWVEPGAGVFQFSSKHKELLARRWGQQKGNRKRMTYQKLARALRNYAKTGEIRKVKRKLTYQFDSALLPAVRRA
Chain of ETV5 (P41161 whole entry): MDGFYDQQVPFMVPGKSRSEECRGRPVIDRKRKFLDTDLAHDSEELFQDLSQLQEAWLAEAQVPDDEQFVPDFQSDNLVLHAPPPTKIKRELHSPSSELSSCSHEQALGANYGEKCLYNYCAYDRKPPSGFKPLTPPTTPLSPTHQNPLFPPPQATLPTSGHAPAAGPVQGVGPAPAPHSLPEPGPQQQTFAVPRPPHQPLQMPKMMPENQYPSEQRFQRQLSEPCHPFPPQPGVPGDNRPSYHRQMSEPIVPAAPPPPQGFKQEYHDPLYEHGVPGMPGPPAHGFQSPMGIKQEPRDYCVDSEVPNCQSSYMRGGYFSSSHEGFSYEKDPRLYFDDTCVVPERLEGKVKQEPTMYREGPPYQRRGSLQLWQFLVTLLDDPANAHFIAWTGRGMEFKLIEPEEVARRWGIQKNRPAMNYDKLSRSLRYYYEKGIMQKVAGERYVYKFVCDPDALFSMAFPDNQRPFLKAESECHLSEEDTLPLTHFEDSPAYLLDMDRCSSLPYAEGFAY

## TACGAC
FLI1
  binding signal: 1.33 fold enrichment (6-mer frequency, TF over GST control)
ELK1
  binding signal: 1.2 fold enrichment (6-mer frequency, TF over GST control)
GABPA
  binding signal: 1.29 fold enrichment (6-mer frequency, TF over GST control)
ERG
  binding signal: 1.26 fold enrichment (6-mer frequency, TF over GST control)
ELF1
  binding signal: 1.27 fold enrichment (6-mer frequency, TF over GST control)
EHF
  binding signal: 1.23 fold enrichment (6-mer frequency, TF over GST control)
SPI1
  binding signal: 1.25 fold enrichment (6-mer frequency, TF over GST control)
SPIB
  binding signal: 1.22 fold enrichment (6-mer frequency, TF over GST control)
ELK3
  binding signal: 1.36 fold enrichment (6-mer frequency, TF over GST control)
FEV
  binding signal: 1.28 fold enrichment (6-mer frequency, TF over GST control)
ETV5
  binding signal: 1.18 fold enrichment (6-mer frequency, TF over GST control)
HSF1
  binding signal: 1.14 fold enrichment (6-mer frequency, TF over GST control)
SPIC
  binding signal: 1.22 fold enrichment (6-mer frequency, TF over GST control)
ELF4
  binding signal: 1.34 fold enrichment (6-mer frequency, TF over GST control)
ELK4
  binding signal: 1.3 fold enrichment (6-mer frequency, TF over GST control)
ETV2
  binding signal: 1.51 fold enrichment (6-mer frequency, TF over GST control)
ELF3
  binding signal: 1.31 fold enrichment (6-mer frequency, TF over GST control)
CRX
  binding signal: 1.25 fold enrichment (6-mer frequency, TF over GST control)
ETV1
  binding signal: 1.37 fold enrichment (6-mer frequency, TF over GST control)
